Sampled rows, rich in hits. Any-hit rate of the full collection: about 8.9%.
12-hLO inh: inhibitors of human 12-lipoxygenase (ALOX12); 0.12% of 150,000 active; P18054; Potency, µM (highest dose often 57.1 µM), for the others: top-dose activity change, negative = inhibition, hits mostly inhibitors; AID 1452; purified 12-hLO, xylenol orange hydroperoxide absorbance; also: potency is read from the fitted curve at half-maximal effect; nearly all actives have a fitted effect of over 55% in size
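Purified human 12hLO (150 nM final) was preincubated with compounds for 15 min at room temperature in 25 mM Hepes pH 7.0, 0.01% Triton X-100, then reacted with 40 uM arachidonic acid for 30 min. Hydroperoxide was detected with ferrous iron/xylenol orange.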
IMPase Li cell: cell-permeable IMPase inhibitors with lithium potentiation. CHO-M1 cells, IP1 TR-FRET (IP-One), carbachol + lithium. Potency, µM (doses to about 59.4 µM), for the others: at the highest dose activity, negative = IMPase inhibition, hits mostly inhibitors. 0.35% of 210,000 active;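 also: IP1 builds up when IMPase is blocked and the TR-FRET signal falls; potency is read from the fitted curve at half-maximal effect; plate controls were basal vehicle for no effect and high inhibitor control for full effect; nearly all actives have a fitted effect of over 50% in size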
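Concentration–response in CHO-M1 cells, lithium-potentiated; 30 min at 37C. IP1 detected by competitive TR-FRET after 10 min lysis at RT. Hill-fitted AC50.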
NPSR antagonist: neuropeptide S receptor (human) antagonism, cAMP | Q6W5P4 | CHO-NPSR cells, cAMP TR-FRET, antagonist mode | Potency, µM (top dose mostly 38.3 µM), inactives show top-dose activity change, negative = inhibition, most hits filed as inhibitors | 1% of 220,000 active | AID 1461; also: potency is read from the fitted curve at half-maximal effect; nearly all actives have a fitted effect of over 50% in size
HPGD inh: HPGD (human) dehydrogenase inhibition | 4.3% of 150,000 active | P15428 | AID 894 | purified HPGD, NADH fluorescence kinetic, PGE2 substrate | Potency, µM, for inactives: at the top dose activity change, negative = inhibition, actives largely listed as inhibitors; active = well fitted inhibition curve with a large enough effect, not every such curve was filed as active; inconclusive = small, poorly fitted or top-dose-only effect, or another doubt; inactive = no such curve, though single readings can be large or run the other way; also: potency is read from the fitted curve at half-maximal effect
Target sequence (P15428 whole entry, looked up): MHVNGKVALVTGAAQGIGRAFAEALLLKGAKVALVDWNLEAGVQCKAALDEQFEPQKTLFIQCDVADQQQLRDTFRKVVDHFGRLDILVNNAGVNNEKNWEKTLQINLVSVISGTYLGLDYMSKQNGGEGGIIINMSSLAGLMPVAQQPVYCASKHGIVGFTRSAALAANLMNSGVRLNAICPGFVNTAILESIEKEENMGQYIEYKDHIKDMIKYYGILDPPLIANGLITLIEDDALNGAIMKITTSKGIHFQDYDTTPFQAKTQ
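20 nM HPGD preincubated 15 min at room temperature with compound in 50 mM Tris-HCl pH 8, 0.01% Tween 20. Started with 1 mM NAD+ and 30 uM prostaglandin E2; NADH fluorescence (360/450 nm) read 5 times over 30-s intervals, last minus first.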
ALDH1A1 inh: inhibitors of human aldehyde dehydrogenase 1A1; P00352; Purified ALDH1A1, NADH fluorescence, propionaldehyde substrate; Potency, µM (series often up to 75.3 µM), inactives show top-dose activity, negative = inhibition, actives largely listed as inhibitors; 7.3% of 220,000 active; active = well fitted inhibition curve with a large enough effect, not every such curve was filed as active; inconclusive = small, poorly fitted or top-dose-only effect, or another doubt; inactive = no such curve, though single readings can be large or run the other way;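 also: potency is read from the fitted curve at half-maximal effect; plate controls were no enzyme wells and a reference inhibitor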
IMPase cell inh: membrane-permeable compound that blocks inositol monophosphatase; CHO-M1 cells, IP1 accumulation, HTRF TR-FRET ratio; inhibition (IP1 accumulation), % at 46.1 µM; P97697; 120,000 tested, under 10 active; active = well fitted curve in the direction sought with a large enough effect in the signal ratio, not every such curve was filed as active; inconclusive = small, poorly fitted or top-dose-only effect, or a change in a side signal; inactive = no such curve, though single readings can be large or run the other way; the % refers to the signal ratio;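 also: cells stimulated with carbachol in lithium chloride buffer; plate controls were DMSO basal wells for no effect and reference inhibitor wells for full effect; higher means more IMPase inhibition seen as more IP1 and lower FRET ratio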
Target sequence (P97697 whole entry, looked up): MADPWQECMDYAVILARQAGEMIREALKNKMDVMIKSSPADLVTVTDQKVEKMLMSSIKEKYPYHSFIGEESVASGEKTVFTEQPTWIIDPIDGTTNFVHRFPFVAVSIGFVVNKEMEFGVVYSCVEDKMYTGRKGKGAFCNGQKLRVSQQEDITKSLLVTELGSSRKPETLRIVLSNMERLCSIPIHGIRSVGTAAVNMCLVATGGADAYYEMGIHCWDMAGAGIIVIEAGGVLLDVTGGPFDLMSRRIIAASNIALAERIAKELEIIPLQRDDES
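Cellular IMPase inhibition is scored as a rise in cytosolic IP1, detected by competitive TR-FRET between d2-labelled IP1 and a europium anti-IP1 antibody. M1-expressing CHO cells were stimulated with carbachol for 30 min at 37C, with lithium (50 mM LiCl) present in the buffer.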
The depositor's hits bear a star; [ ] = another dose, or the depositor's remark. Unless noted, calls follow the shape of the dose curve; as a rule, active = well fitted curve in the direction sought with a large enough effect; inconclusive = small, poorly fitted or top-dose-only effect, or another doubt; inactive = no such curve, though single readings can be large; an effect the other way counts as inactive or inconclusive. Unless noted, % is scaled to controls: 0 for no effect and ±100 for the full control effect.

For O=C(O)c1cccc(N2C(=O)/C(=C/c3ccc([N+](=O)[O-])cc3)C=C2c2ccccc2)c1 the results were IMPase Li cell -8%, NPSR antagonist 5µM* and ALDH1A1 inh 25µM*.
Screening CCOC(=O)CSc1nnc(-c2cccs2)n1-c1ccccc1 returned 12-hLO inh 0%, IMPase Li cell -20%[38.3 µM], NPSR antagonist -18%[46.1 µM], HPGD inh 28µM*, ALDH1A1 inh inconclusive and IMPase cell inh -27.
Screening CCn1c(Cl)c(C=O)s/c1=N\S(=O)(=O)c1ccccc1 returned NPSR antagonist 10µM*.
Screening CC(C)Oc1ccc(C(=O)NCc2ccco2)cc1 returned 12-hLO inh 2%, IMPase Li cell 14%[38.3 µM], NPSR antagonist -3%[46.1 µM], HPGD inh 18µM*, ALDH1A1 inh -8% and IMPase cell inh -6.
For COc1cccc2cc(C(=O)NCc3ccco3)c(=Nc3ccc(C(=O)O)cc3)oc12 the results were 12-hLO inh 2%, IMPase Li cell 32%[38.3 µM], NPSR antagonist inconclusive, HPGD inh inconclusive, ALDH1A1 inh 16µM* and IMPase cell inh -3.
`CCC1(C(=O)OC)NC(c2ccco2)C2C(=O)N(c3ccc(F)cc3)C(=O)C21` (centres undefined) gave IMPase Li cell 0%, NPSR antagonist -2% and ALDH1A1 inh 18µM*.
Screening CCOC(=O)c1ccc(N2C(=O)CC(N3CCOCC3)C2=O)cc1 (centres undefined) returned 12-hLO inh 0%, IMPase Li cell 13%[38.3 µM], NPSR antagonist 3%[46.1 µM], HPGD inh -3%, ALDH1A1 inh 25µM* and IMPase cell inh -1.
CCc1ccc(C(=O)CSC2=C(C#N)C(c3ccco3)C(C(C)=O)=C(C)N2)cc1 (centres undefined) was read as 12-hLO inh -22%, IMPase Li cell 19%[38.3 µM], NPSR antagonist inconclusive, HPGD inh inconclusive, ALDH1A1 inh inconclusive and IMPase cell inh 3.
CC(=O)c1cc(C#N)c(N(C)Cc2ccccc2)nc1C was read as IMPase Li cell 20%, NPSR antagonist -1% and ALDH1A1 inh -18%.
Screening O=C1NN(c2ccc(F)c(Cl)c2)C(=O)/C1=C\c1cccc(OC(=O)c2cccs2)c1 returned 12-hLO inh inconclusive, IMPase Li cell 18%[38.3 µM], NPSR antagonist -11%[46.1 µM], HPGD inh 10µM*, ALDH1A1 inh inconclusive and IMPase cell inh -1.
Cc1cc(C)c(NC(=O)COC(=O)c2ccc([N+](=O)[O-])s2)c(C)c1 was read as 12-hLO inh -1%, IMPase Li cell -2%, NPSR antagonist 7%, HPGD inh -3% and ALDH1A1 inh -1%.
`CC1=CC(C)(C)N(C(=O)CSc2ncn[nH]2)c2ccccc21` gave 12-hLO inh 7%, IMPase Li cell 19%[38.3 µM], NPSR antagonist -23%[46.1 µM], HPGD inh -7%, ALDH1A1 inh 13µM* and IMPase cell inh -2.
For CCc1nnc(NS(=O)(=O)c2ccc(NC(=S)NC(=O)/C=C/c3ccc(F)cc3)cc2)s1 the results were 12-hLO inh -8%, IMPase Li cell 7%, NPSR antagonist 10µM*, HPGD inh -17%, ALDH1A1 inh inconclusive and IMPase cell inh 0.
CCCCn1c(/C=N/Nc2nc3ccccc3[nH]2)nc2ccccc21 was read as 12-hLO inh 0%, IMPase Li cell 31%, NPSR antagonist 13µM*, HPGD inh -2%, ALDH1A1 inh 12% and IMPase cell inh 8.
O=C(CSc1nnc(-c2cccnc2)s1)Nc1ccc(C(=O)O)cc1 was read as 12-hLO inh -1%, IMPase Li cell -1%, NPSR antagonist -25%[46.1 µM], HPGD inh -22%, ALDH1A1 inh inconclusive and IMPase cell inh 4.
`C=CCSc1nnc(-c2ccccc2N=Cc2c(C)[nH]n(-c3ccccc3)c2=O)c(=O)[nH]1` gave 12-hLO inh 11%, IMPase Li cell 36%[38.3 µM], NPSR antagonist -10%[46.1 µM], HPGD inh -21%, ALDH1A1 inh inconclusive and IMPase cell inh 3.

Screening results deposited in PubChem by National Center for Advancing Translational Sciences (NCATS).
